# Bioassay records from PubChem BioAssay.
# Sampled rows, rich in hits. Any-hit rate of the full collection: about 19%.
# TDP1 cell CPT – growth inhibition of DT40 Tdp1-/-;hTDP1 cells with camptothecin (screen for TDP1 inhibitors) | chicken DT40 Tdp1-/-;hTDP1 cells + 20 nM CPT, ATP luminescence, 48 h | Potency, µM (series often up to 46.2 µM), for inactives: at the top dose activity change, negative = growth inhibition, actives largely listed as inhibitors | hit rate 12% among 420,000; also: potency is read from the fitted curve at half-maximal effect; nearly all actives have a fitted effect of over 55% in size
#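 Cell growth measured by CellTiter-Glo luminescence after a minimum 48 h, 37 C compound exposure with 20 nM CPT in Tdp1-knockout DT40 cells stably expressing hTDP1, seeded 400/well; qHTS titration format.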
# HT1080 IDH1KD tx – HT-1080 IDH1 knockdown cell toxicity (counter line) | Potency, µM (titrated, usually from 46.1 µM), without a hit: at the highest dose activity, negative = toxicity, actives largely listed as cytotoxic | hit rate 2% among 360,000 | HT-1080 IDH1 knockdown viability, ATP luminescence, 48 h;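 also: potency is read from the fitted curve at half-maximal effect; 0% = DMSO wells and -100% = cell-free medium wells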
#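 Cytotoxicity counter-line: IDH1KD HT-1080, 48 h, CellTiter-Glo. Curves classed by r2, magnitude and activity.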
# DT40 TDP1 no CPT – qHTS for Inhibitors of human tyrosyl-DNA phosphodiesterase 1 (TDP1): qHTS in cells in absence of CPT | DT40 Tdp1-/- hTDP1 cells, no CPT, ATP luminescence, 48 h | Potency, µM (titrated, usually from 46.2 µM), inactives show top-dose activity change, negative = growth inhibition, actives largely listed as inhibitors | hit rate 15% among 420,000 | AID 686978, 2013; also: potency is read from the fitted curve at half-maximal effect; nearly all actives have a fitted effect of over 55% in size
#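 Growth of hTDP1-complemented DT40 Tdp1-knockout cells is measured by ATP luminescence after at least 48 hr compound exposure at 37 °C, with DMSO substituting for the 20 nM CPT used in the parallel screen.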
# IL-1B inflam inh – inflammasome signaling inhibition, IL-1 beta readout; THP-1 LPS/ATP IL-1B secretion, AlphaLISA, 16 h; active compounds read low; activity change, % at 57.5 µM; hit rate 4.7% among 360,000; in the data active = activity change below about -50%; inconclusive = mostly about -30% to -49%
#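 Secreted IL-1B measured by AlphaLISA bead assay after 16 h compound exposure of THP-1 cells; compounds (final up to 57.5 uM) added 1 h before LPS (250 ng/mL) and ATP (1.25 mM) stimulation; lower signal means less secretion.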
# HT1080-NT tox – kills 2HG-producing HT-1080-NT fibrosarcoma cells; HT-1080-NT fibrosarcoma viability, CellTiter-Glo ATP luminescence, 48 h; Potency, µM (top dose mostly 46.1 µM), for inactives: top-dose activity, negative = less viability, most hits filed as cytotoxic; hit rate 1.6% among 360,000;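 also: NT is the 2HG producing partner of a matched IDH1 knockdown line; potency is read from the fitted curve at half-maximal effect; 0% = DMSO-treated cells and -100% = media-only wells without cells; nearly all actives have a fitted effect of over 55% in size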
#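 Read-out is CellTiter-Glo luminescence after 10 minutes at room temperature, following 48 hours' compound treatment of HT-1080-NT cells (750 cells/well, RPMI, 5% FBS, 37 degrees C).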
# An asterisk follows results filed as active; ? = inconclusive; / = no result shown. Unless noted, calls follow the shape of the dose curve; as a rule, active = well fitted curve in the direction sought with a large enough effect; inconclusive = small, poorly fitted or top-dose-only effect, or another doubt; inactive = no such curve, though single readings can be large; an effect the other way counts as inactive or inconclusive. Unless noted, % is scaled to controls: 0 for no effect and ±100 for the full control effect.
SMILES,TDP1 cell CPT,HT1080 IDH1KD tx,DT40 TDP1 no CPT,IL-1B inflam inh,HT1080-NT tox
COCc1ccc(-c2c(-c3ccsc3)oc(=O)c3cc(OC)c(OC)cc23)cc1,?,-1.1%,20.6µM*,8.1,-2.2%
C[C@@H]1CN([C@@H](C)CO)C(=O)c2ccccc2-c2ccccc2CO[C@@H]1CN(C)S(=O)(=O)c1ccc(C(F)(F)F)cc1,?,-2.5%,-3.0%,?,16.2%
CCN(CC)S(=O)(=O)c1ccc(N2CCCC2)c(NC(=O)c2ccc(N3CCCC3=O)cc2)c1,-16.3%,-1.0%,?,-12.4,4.2%
O=c1c2sc3ccccc3c2n(Cc2ccccc2)c(=O)n1Cc1ccccc1,-2.5%,/,-21.9%,/,/
COc1cccc(Oc2nc(-c3ccccc3O)nc3ccccc23)c1,-7.5%,4.4%,-0.8%,54.9,8.1%
COc1cc(NC(=O)c2ccc(Cl)cc2)c(OC)cc1Cl,?,-10.6%,?,3.3,3.4%
CCOc1ccccc1C(=O)NCC(=O)NNC(=O)c1csc(N2CCOCC2)n1,-88.0%,-5.6%,-64.6%,38.7,-4.4%
CC(C)=CCC[C@H](C)C[C@@H]1Cc2[nH][nH]c(=O)c2[C@H](c2ccc(Cl)cc2)O1,?,1.0%,?,1.0,-1.4%
CN(Cc1ccccc1)Cc1nc2c(c(=O)n(C)c(=O)n2C)n1Cc1ccc(F)cc1,?,0.9%,?,39.6,0.4%
COc1cc(C#Cc2ccc3cc(CCO)oc(=O)c3c2)cc(OC)c1,?,-13.3%,18.4µM*,-0.9,-8.5%
O=C(c1cc(Cl)nc2ccccc12)N(Cc1nnc(-c2ccccc2Cl)o1)C1CC1,16.4µM*,-10.0%,20.6µM*,-7.5,-5.9%
COc1ccc(S(=O)(=O)N2CCCC2CNC(=O)C(=O)NCc2ccccc2Cl)cc1 (stereo unspecified),?,-21.7%,23.1µM*,-17.9,-20.1%
CC(C)N(Cc1nc(-c2ccc(Cl)cc2)no1)C(=O)C(c1ccccc1)c1ccccc1,?,-23.6%,?,-11.4,-18.0%
FC(F)(F)c1cccc(Nc2c3c(nc4ccc(Cl)cc24)CCC3)c1,7.31µM*,/,6.51µM*,/,/
COc1ccc(-c2nnn3c2nc(NCCc2ccc(OC)c(OC)c2)c2ccccc23)cc1,8.2µM*,/,9.2µM*,/,/
O=C(Cc1ccccc1[N+](=O)[O-])NCCCN1CCOCC1,16.6%,18.8%,-0.8%,-5.0,20.1%
O=C(Nc1ccc2c(c1)OCO2)C1CC(=O)N(c2ccc(F)cc2)C1 (stereo unspecified),6.1%,8.4%,-14.6%,-2.9,-10.9%
CCc1nc2ccc(C(=O)NCCCN3CCCC3=O)cn2c1N(C)Cc1ccc(OC)cc1,16.4µM*,11.1%,?,0.0,2.6%
CC1CN(c2nnc(NC(=O)c3ccccc3)s2)CC(C)O1 (stereo unspecified),-20.8%,9.6%,-10.6%,-3.0,12.8%
O=C(NCCc1ccc2c(c1)OCCO2)c1ccc(F)cc1,?,-23.5%,?,0.0,-10.1%
O=C(CN1CCCC1)Nc1c2c(nc3ccccc13)N(Cc1ccccc1)CC2,20.6µM*,?,-30.0%,-6.2,?
CNC(=O)/C(C#N)=C/c1cc(C)n(-c2ccc(N3CCOCC3)cc2)c1C,3.26µM*,1.6%,?,28.5,10.0%
CC(=O)Nc1ccc(S(=O)(=O)Nc2cccc3cccnc23)cc1,-4.4%,-12.4%,-20.0%,54.4,5.0%
CN(C)c1cc(-c2cccc(NS(C)(=O)=O)c2)ncn1,-24.9%,/,-6.1%,/,/
Cc1cc(C(=O)NC2CCCc3c2cnn3-c2cc(F)cc(F)c2)nn1C (stereo unspecified),?,-1.0%,?,10.4,-15.6%
SMILES,TDP1 cell CPT,HT1080 IDH1KD tx,DT40 TDP1 no CPT,IL-1B inflam inh,HT1080-NT tox
COC(=O)[C@]12CCCCC=C1N(CCC1=CCCCC1)C(=O)[C@H](CC(=O)NCC13CC4CC(CC(C4)C1)C3)C2,?,?,?,0.0,?
O=C(c1ccccc1)N1CCN(Cc2c[nH]c3ccccc23)CC1,?,-0.6%,?,-83.4*,3.0%
O=C(CN1CCOCC1)Nc1c2c(nc3ccccc13)N(Cc1ccccc1)CC2,-26.0%,-4.3%,-14.6%,-8.6,-10.3%
CC(C)C[C@H]1CN([C@@H](CC(C)C)CN2CCC[C@@H]2CN2C(=S)NC[C@@H]2Cc2ccc(O)cc2)C(=S)N1CC1CCCCC1,?,14.6µM*,16.4µM*,?,20.6µM*
Cc1nn(S(=O)(=O)c2ccc(C(C)(C)C)cc2)c(C)c1S(=O)(=O)N1CCC(C)CC1,-10.3%,/,-2.1%,/,/
CCOc1ccc(NCc2cccn2-c2nnc(N3CCC(C(=O)NCCCN4CCCCC4CC)CC3)s2)cc1 (stereo unspecified),?,-19.2%,?,-68.7*,-23.6%
COc1cc(/C=C2/SC(=S)N(CCC(=O)Nc3cccnc3)C2=O)cc(OC)c1OC,?,0.5%,?,-19.6,8.6%
Nc1c(C(=O)NC2CCCC2)c2nc3ccccc3nc2n1N,?,-28.8%,23.1µM*,-3.8,-22.3%
CCOC(=O)C1CCN(c2cc3c(cc2NC(=O)c2cc(OC)ccc2Br)n(C)c(=O)n3C)CC1,16.4µM*,14.4%,11.6µM*,0.0,8.6%
O=c1cc(CN(Cc2ccccc2)Cc2ccccc2)c2c(ccc3ccccc32)o1,29.1µM*,4.7%,?,41.9,7.4%
CCCCC(=O)OCc1c(-c2cccc(OC)c2)ncc2ccccc12,?,-0.7%,?,-1.0,-0.5%
C[C@H](CO)N1C[C@H](C)[C@@H](CN(C)C(=O)Nc2ccc(C(F)(F)F)cc2)Oc2c(NC(=O)c3ccncc3)cccc2C1=O,14.9%,3.8%,-26.2%,18.5,1.6%
Nc1nonc1C(=O)NCCNCc1ccccc1OCc1ccccc1F,?,?,20.6µM*,-28.4,?
O=C(CCC1CCCN(C(=O)C2=CCCCC2)C1)N1CCN(c2ccccn2)CC1 (stereo unspecified),-24.3%,6.9%,?,0.0,3.4%
CC(C)CN1CCN(Cc2cccn2-c2ccc(Cl)cn2)CC1CCO (stereo unspecified),-7.0%,-6.5%,?,-6.9,-4.5%
CC(=O)Nc1nonc1-c1nnc(SCC(=O)Nc2cc(Cl)ccc2C)n1C,-20.4%,/,-26.0%,/,/
Oc1ccc2ccccc2c1CNc1ccc(Br)cc1,16.4µM*,-26.4%,?,-9.0,?
COc1ccc(N/C=C2\CCc3ccccc3C2=O)cc1,?,?,?,1.3,?
Cc1ccc(CNC(=O)CCc2c(C)c3cc4c(C)coc4cc3oc2=O)cc1,16.4µM*,/,?,/,/
CN(C)S(=O)(=O)c1cccc(NC(=O)COc2ccc(C(=O)c3ccccc3)cc2)c1,18.4µM*,?,16.4µM*,-25.4,?
COc1ccc(CN2CSC(=S)N(Cc3ccc(OC)cc3)C2)cc1,4.61µM*,0.1%,14.6µM*,0.0,-3.4%
O=C(COc1cccc(NC(=O)c2ccco2)c1)c1ccc(F)cc1,?,-9.2%,20.6µM*,-0.3,-8.2%
CCN(CC)c1ccc(/C=N/NC(=O)c2nnn(-c3nonc3N)c2-c2ccc(C)cc2)cc1,?,-11.1%,?,12.5,-1.7%
